Over roughly 33,000 sequences, “E-score (-0.5 to 0.5)” has its median near -0.0034; the highest 2% begin near 0.25. Many of the other results were omitted from the sample, so the highest values are more common in it than they were.
target: T1, Yap3 (UniProt P38749); test: PBM E-score (8-mer binding enrichment) (E-score (-0.5 to 0.5)); higher = stronger / more preferred TF binding; details: protein concentration: 100 nM; construct: GST-full length
T1 sequence: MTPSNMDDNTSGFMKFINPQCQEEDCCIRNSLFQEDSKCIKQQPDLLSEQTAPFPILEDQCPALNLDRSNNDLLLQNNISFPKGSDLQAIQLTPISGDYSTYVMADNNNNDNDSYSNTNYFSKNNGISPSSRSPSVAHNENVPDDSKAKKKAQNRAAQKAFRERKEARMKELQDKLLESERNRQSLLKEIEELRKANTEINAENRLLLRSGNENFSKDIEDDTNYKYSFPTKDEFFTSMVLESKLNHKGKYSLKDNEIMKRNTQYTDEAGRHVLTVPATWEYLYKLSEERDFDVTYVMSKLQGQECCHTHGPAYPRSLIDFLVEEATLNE
Method: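 Universal 'all 10-mer' protein binding microarrays (Agilent AMADID 015681) probed with GST-tagged S. cerevisiae TFs (full-length or DBD) made by in vitro transcription/translation (PURExpress), about 100-200 nM. Bound TF was detected with fluorescent anti-GST. Each ungapped 8-mer (which stands for itself and its reverse complement) is scored by the PBM enrichment score (E-score), a modified Wilcoxon-Mann-Whitney statistic from -0.5 to +0.5, computed with the Universal PBM Analysis Suite. Scale: above 0.35 generally sequence-specific binding.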

Sequence | PBM E-score
CTTCTGAA | 0.0313
ACTGTAAC | 0.0996
CGTAATTC | 0.296
ACGAACTC | 0.0654
CGTAATCA | 0.349
AGATCTAC | 0.0426
TGTTGGAA | 0.122
ATCAGGCA | -0.0855
ACCCCTTC | -0.182
AATGTGAT | 0.232
AAGCGCTA | 0.0946
CTATACAA | 0.189
AACGCGCA | 0.103
AGAGACGC | 0.0051
AAGCACTT | -0.0376
GAACGGTA | 0.083
ATAAGAAA | 0.207
CAAACTAA | 0.25
CCAGCAAA | 0.0803
CTATTATA | 0.145
ATATTATC | 0.149
AAAATAGC | -0.0905
CACTACTG | 0.0352
ATAAATAC | 0.325
GGCGGTGA | 0.132
CTAATTAC | 0.253

Sequence | PBM E-score
GTTTAAGA | -0.0881
ATAAACAA | 0.279
CAAGAACA | -0.0451
AGAATAAG | 0.11
ATATATTG | 0.0595
GAGAACAA | 0.311
ACAAGAAA | 0.268
AATAGTTC | 0.156
AGCCGTGC | -0.233
CGTTTTAA | 0.126
TATACTGA | 0.295
GACAAAAC | 0.179
AATCGAAC | 0.107
GATGACAA | 0.264
ACCACTCG | 0.0759
CTATTAAC | 0.188
GCGCGTAA | 0.23
CTGACTTA | 0.16
CCAATGCC | -0.162
AGAAGATC | -0.0464
AATAGCTA | 0.0193
AACTTTTC | 0.0947
CCTTACTA | 0.281
AATGAAAT | 0.21
CCGCCAGC | -0.196
CCGTAATA | 0.201

Sequence | PBM E-score
AGATATAA | 0.211
ATCTTGCA | 0.151
ATTACGAC | 0.269
ATACAGGG | 0.14
TATTAACA | 0.23
GGAAAAAA | 0.248
GCAATATA | 0.216
CCGCTGTA | 0.117
AAGCCTGG | -0.0378
GTGCTTTA | 0.121
CCACTAAG | 0.0472
ATATTAAG | 0.0834
ATCAATAC | 0.11
ATCCGTTC | 0.057
ACTAATCA | 0.255
GTAGAGAA | 0.0971
CCCGACCG | -0.3
CGCGAGAG | -0.0457
AATAATGC | 0.216
AGTACGAA | 0.245
ACATTGTG | 0.0748
GTATTTGA | 0.137
AATAGTAC | 0.0612
CGCTGGTC | -0.307
ACCTCTCC | -0.165
AAAATTAC | 0.273

Sequence | PBM E-score
GCTAATAC | 0.176
GGGCTCCA | -0.262
CAATTTCC | 0.0859
ATAAATAG | 0.195
GTAATTGA | 0.115
ATTGCAAA | 0.0883
GAACCCGA | -0.121
TAATGAAA | 0.218
GAAAATCC | 0.0305
CTAGTAAA | 0.0933
ATTATGAA | 0.261
AAGTCTCC | -0.0848
GCTTCCCC | -0.346
CTGGGCCC | -0.273
AAAAACGA | 0.256
ATTCAATC | 0.0991
GCCCGTAC | -0.155
AATCCCGG | -0.139
CATATAAA | 0.183
GTAAATTA | 0.223
CGGTAAAA | 0.114
ATTACAAT | 0.125
AAAAAACG | 0.315
AGCGAGCC | -0.122
AGATGGAA | -0.0109
ATTACCAA | 0.271

Sequence | PBM E-score
ACGATTTA | 0.312
CGTAATGA | 0.241
CAGGGTCC | -0.29
CAAGGGAC | -0.0565
ATAAAAAT | 0.199
GTTTGTAA | 0.0859
AGCGCTTA | 0.0641
AATGAGAT | 0.266
CAAGTTCA | -0.00101
ACAGATGG | 0.00201
AGGTTCTG | -0.122
TCGCAAGA | -0.0427
ATTATCAC | 0.282
GGGGGACC | -0.358
AATTACGT | 0.308
ACTTACGC | 0.122
AACCATAT | 0.266
CTCAAGAC | -0.133
CTAATATA | 0.235
ATCCGATG | 0.0814
CGGATGAC | 0.0307
GCCTTTTA | -0.0778
ATGGTTCC | 0.0898
GATGACAC | 0.132
ATGAATGA | 0.106
AGAATGCC | -0.00977

Sequence | PBM E-score
GAATTCCA | 0.195
GTCTAGCA | 0.0493
TATATAAA | 0.274
AATACACG | 0.0582
CATGTAAC | 0.0356
AGACGTCA | -0.0966
CGTAAATA | 0.262
ATATCATA | 0.271
AACATCTC | 0.08
AAGTACGG | -0.0366
ACTATTAC | 0.149
ACGCTCAC | -0.0296
GGCCCACA | -0.119
CGGGTGGC | -0.289
GAAAAAAC | 0.255
AACAACAC | 0.303
AAGAGAGC | -0.218
ATTTTAAC | 0.149
ATAGCGTG | -0.00896
CTTGGTGC | -0.023
CGGAAATA | 0.289
AAGGTAAC | 0.121
AATTTTAA | 0.212
GTTACTAA | 0.339
TAATATAA | 0.344
CTATACTA | 0.16

Sequence | PBM E-score
CATAATCG | 0.187
GGCTTGAC | 0.0242
ATTATTGG | 0.0681
AATCAGGA | 0.0679
GCTTTGTA | 0.259
GGCCCCCC | -0.461
CTAATAAC | 0.15
ATTTGTTC | 0.321
ATACATCA | 0.207
GTTAGTAA | 0.217
GCAAACAA | 0.272
CAGTATGA | 0.143
GGAGTAAA | 0.267
GTACATAA | 0.135
CATTACGA | 0.149
GATTAGTA | 0.218
AGACAAAA | 0.0827
TATCTGCA | 0.0463
AGAAGTCG | 0.0232
CGTGGTCA | -0.112

From the supplement of paper PMC3334620
